# According to PubChem BioAssay:
# Active and inactive are the calls of the source.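 How the source made its calls, unless noted: active means fluorescence slope higher than the sample average by over 3 SD (cut at about -0.22 in these data, passing the limit was not always enough); inactive means the rest.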
# Columns and labels:
# [1] = inhibitors of TNFa-induced NFkB p65 translocation, primary screen, imaging, HUVEC, MLSMR starter and 10KST1 sets (AID 438;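 active means inhibition above 20% together with a positive visual image hit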;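 further: compound added about 3h40 before a 20 min TNFalpha stimulation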;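 on inhibition: signal is the nuclear over cytoplasmic p65 intensity ratio per well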); conditions: HUVEC TNFa-induced p65 nuclear translocation; cell count: measured here: nuclei count (cytotoxicity indicator), at 2.08 µM; inhibition: at 2 µM, stronger effect = higher value, 0% TNFa-plus-vehicle, 100% no-TNFa wells
# [2] = reduction of polyQ htt aggregates in cells – imaging, exon1htt(103Q)mCFP cells, high-content imaging, primary screen (AID 483;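 active means visual image review flags a hit and inhibition of aggregation exceeds 20%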;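 further: compound exposure lasted 3 days before fixation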;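 on nuclei count: percent of the per-plate median nuclei count of sample wells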); conditions: exon1htt(103Q)mCFP cell line, aggregate imaging, at 2 µM; inhibition of aggregation: stronger effect = higher value; nuclei count: measured here: cell count, toxicity
# [3] = endothelial E-selectin expression blockers – imaging, HUVEC, immunofluorescence, MLSMR starter and 10KST1 sets, primary screen (AID 487;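 active means visually confirmed hit in the image check and inhibition above 20%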;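 on inhibition: signal is fraction of cell area covered by stained E-selectin grains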;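 on nuclei count: 100% = median nuclei count of all wells on the same plate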); conditions: HUVEC TNFalpha-induced E-selectin immunofluorescence imaging, at 2 µM; inhibition: stronger effect = higher value; nuclei count: measured here: cell number, toxicity
# [4] = biological target: Voltage-gated potassium channel subunit beta-2 (Rattus norvegicus) (UniProt P62483); test: inhibitors of rat Kvbeta2 reductase activity – biochemical, NADPH fluorescence, primary screen (AID 622); conditions: recombinant KvBeta, 4-cyanobenzaldehyde reduction, at 10 µM, stronger effect = higher value;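 further: slope of raw intensity against log time taken from 70 to 1610 s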
# Chain of Voltage-gated potassium channel subunit beta-2 (Rattus norvegicus) (P62483 whole entry, looked up): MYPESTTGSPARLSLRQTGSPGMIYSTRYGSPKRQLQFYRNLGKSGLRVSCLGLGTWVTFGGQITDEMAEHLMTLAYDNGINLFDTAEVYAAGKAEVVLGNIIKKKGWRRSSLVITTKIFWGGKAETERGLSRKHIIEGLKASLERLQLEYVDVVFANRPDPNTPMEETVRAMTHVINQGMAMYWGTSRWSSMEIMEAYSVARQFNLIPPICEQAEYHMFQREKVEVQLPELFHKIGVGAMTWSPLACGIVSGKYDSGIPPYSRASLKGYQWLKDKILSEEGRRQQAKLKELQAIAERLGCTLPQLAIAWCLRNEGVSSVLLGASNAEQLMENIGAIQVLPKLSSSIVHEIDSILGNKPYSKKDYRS
# [5] = biological target: Voltage-gated potassium channel subunit beta-2 (Rattus norvegicus) (UniProt P62483); test: enhancers of rat Kvbeta2 NADPH turnover – biochemical, NADPH fluorescence, primary screen (AID 623;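 active means NADPH fluorescence slope more negative than the mean of all samples by about 3 SD, 99.7% confidence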;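 further: fluorescence intensity change per second fitted from 20 to 320 s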); conditions: Recombinant KvBeta, NADPH fluorescence decrease slope, 10 min; at 10 µM; stronger effect = lower value
# [6] = biological target: Alpha-2C adrenergic receptor (Homo sapiens) (UniProt P18825); test: compounds altering alpha2C-coupled GIRK flux – cell-based, HEK293 alpha2C/GIRK1/2, thallium flux, primary screen (AID 624;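 active means fluorescence slope after compound addition differing from the mean of all screened samples at 99.7% confidence, in either direction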;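 further: slope of fluorescence ratio to pre-addition baseline per second over 15 to 24 s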); conditions: thallium flux BTC fluorescence, at 10 µM, actives lie on both sides
# Chain of Alpha-2C adrenergic receptor (Homo sapiens) (P18825 whole entry, looked up): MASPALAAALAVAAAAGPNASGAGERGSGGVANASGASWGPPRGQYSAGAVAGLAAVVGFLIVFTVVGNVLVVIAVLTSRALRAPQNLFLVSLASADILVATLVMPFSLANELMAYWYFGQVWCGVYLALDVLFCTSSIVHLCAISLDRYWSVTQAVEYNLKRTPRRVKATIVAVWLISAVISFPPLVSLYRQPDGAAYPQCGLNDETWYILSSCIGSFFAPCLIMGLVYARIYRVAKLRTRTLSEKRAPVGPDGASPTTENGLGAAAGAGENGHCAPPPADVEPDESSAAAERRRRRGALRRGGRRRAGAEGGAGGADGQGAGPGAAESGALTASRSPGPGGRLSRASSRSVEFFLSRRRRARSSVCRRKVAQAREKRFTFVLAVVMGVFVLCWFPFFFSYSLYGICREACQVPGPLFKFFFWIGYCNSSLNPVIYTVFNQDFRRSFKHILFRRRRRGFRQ
# [7] = blockers of RIG-like receptor reporter activation – cell-based, Sendai virus stimulus, luciferase, 10K MLSCN set, TLR/RLR signaling modifier project, primary screen (AID 602276;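 active means inhibition at or above 50% at 10 µM; inactive means inhibition below 50%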;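 further: firefly luciferase from ISG56 promoter only with Renilla not read in this screen; 0% = Sendai virus plus DMSO and 100% = medium plus DMSO without virus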); conditions: HEK293 RL24 IRF3 luciferase reporter, at 10 µM, stronger effect = higher value
# [8] = TLR3 IRF3 reporter activation blockers – cell-based, poly I:C stimulus, luciferase, 10K MLSCN set, primary screen (AID 602277;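 active means inhibition of the reporter signal at or above 50%; inactive means inhibition below 50%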); conditions: HEK293-TLR3 RL24 IRF3 luciferase reporter, at 10 µM, stronger effect = higher value
SMILES,cell count [1],inhibition [1],inhibition of aggregation [2],nuclei count [2],inhibition [3],nuclei count [3],fluorescence slope [4],NADPH fluorescence slope [5],slope [6],inhibition [7],inhibition [8]
COc1ccc(NC(=O)c2cnc3n(c2=O)CCS3)cc1OC,484,-3.4% (inactive),-15% (inactive),92.4%,-9.5% (inactive),98.8%,-0.515 (inactive),-3.9e-05 (inactive),0.00659 (inactive),-2.41% (inactive),-20.9% (inactive)
O=c1[nH]c(Nc2ccccc2)cc2ccccc12,526,-14.6% (inactive),-7.1% (inactive),101%,-33.7% (inactive),96.7%,-0.132 (inactive),1.3e-05 (inactive),0.00342 (inactive),7.19% (inactive),7.53% (inactive)
COc1cccc(NC(=O)N2CCC(N3CCCCC3)CC2)c1,369,5.2% (inactive),7.2% (inactive),105%,-124% (inactive),119%,-0.582 (inactive),2.5e-05 (inactive),0.00728 (inactive),15.9% (inactive),26.1% (inactive)
Cc1cccc(-n2nnnc2SCc2csc(-c3ccccc3)n2)c1,413,2.9% (inactive),-8.3% (inactive),125%,-106% (inactive),127%,-0.502 (inactive),-3.3e-05 (inactive),0.00568 (inactive),9.28% (inactive),6.25% (inactive)
CCOc1ccccc1C1CC(c2ccc(Br)cc2)Nc2nc(N)nn21 (stereo not drawn),593,6.9% (inactive),19.2% (inactive),94.5%,-14.1% (inactive),107%,-0.512 (inactive),-4.3e-05 (inactive),0.0067 (inactive),18.7% (inactive),33.7% (inactive)
COc1cccc(C(=O)n2cnnc2N)c1OC,391,-2.4% (inactive),1% (inactive),109%,41.5% (inactive),102%,-0.382 (inactive),8e-06 (inactive),0.00713 (inactive),16.3% (inactive),21.1% (inactive)
Cc1oc(-c2ccccc2F)nc1CS(=O)(=O)CC(=O)N1CCCCCC1,712,-1.1% (inactive),-22.4% (inactive),116%,-40.3% (inactive),117%,-0.57 (inactive),-9.9e-06 (inactive),0.00627 (inactive),-6.49% (inactive),1.53% (inactive)
COc1ccc(C(=O)NC(=O)CSc2nnc(-c3ccco3)n2-c2ccccc2)cc1,447,14.6% (inactive),-9.6% (inactive),104%,-9.4% (inactive),107%,-0.324 (inactive),-7e-05 (inactive),0.0052 (inactive),5.3% (inactive),10.1% (inactive)
